Screening data as filed in PubChem.
DUX4 inh – DUX4-mediated transcription inhibition; 293T-iDUX4 ZSCAN4-Gaussia luciferase reporter, 24 h; stronger effect = lower value; AID 1224904; activity change, negative = inhibition, % (concentration not given with the values); actives 0.8% (n = 37,000);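 active = mean inhibition of at least 10% in the main channel, exceeding the control channel by a set limit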;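 note: 0% = median of neutral control wells and -100% = median of positive control wells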
Active calls of the source: *; ! = repeats disagree. Only a selection was taken, and hits are over-represented in it overall.

SMILES	DUX4 inh
O=C(Nc1ccc2c(c1)[C@H]1C[C@H](CC(=O)N3CCCCC3)O[C@@H](CO)[C@H]1O2)NC1CCCCC1	16
COc1cccc(CN2[C@@H](CO)[C@H](c3ccccc3)C23CN(Cc2ccccc2OC)C3)c1	-44*
Cc1nn(C)cc1NC(=O)C[C@@H]1CC[C@H]2[C@@H](COc3ccc(NC(=O)c4cccc(F)c4)cc3C(=O)N2C)O1	0
C/C=C/c1ccc(C2[C@@H]3CN(S(=O)(=O)c4ccc(F)cc4)C[C@H]2N3)cc1 (stereo partly drawn)	2
O=C(C[C@@H]1CC[C@H]2[C@@H](COC[C@@H](O)CN2C(=O)c2ccccc2F)O1)NCc1ccc(-c2ccccc2)cc1	-5
CN1C(=O)c2cc(NC(=O)c3cccc(F)c3)ccc2OC[C@H]2O[C@@H](CC(=O)NCC3CCCCC3)CC[C@@H]21	0
CN(C)C(=O)c1cccc(-c2ccc(C3[C@H]4CNC[C@@H]3N4S(=O)(=O)Cc3ccccc3)cc2)c1 (stereo partly drawn)	9
C/C=C/c1ccc([C@H]2[C@@H](CO)N3CCCCN(C(=O)Nc4ccc(OC)cc4)C[C@H]23)cc1	-9
N#C[C@@H]1N[C@H](CO)[C@@H]1c1ccc(-c2cccc(F)c2)cc1	7
Cc1cccc(-c2ccc([C@@H]3[C@@H](CO)N4C(=O)CN(S(=O)(=O)c5cccc(F)c5)C[C@H]34)cc2)c1	-7
C/C=C/c1ccc(C2[C@@H]3CN(Cc4ccc5c(c4)OCO5)C[C@H]2N3)cc1 (stereo partly drawn)	-10
O=C(C[C@H]1C=C[C@@H](NC(=O)Nc2cccc(F)c2)[C@@H](CO)O1)NCC1CCCCC1	5
O=C(C[C@H]1C[C@H]2c3cc(NC(=O)Cc4ccncc4)ccc3O[C@H]2[C@@H](CO)O1)NCc1cc(F)ccc1F	-21*
CN(C)C(=O)c1ccc(-c2ccc3c(c2)[C@@H]2[C@@H](CCN2C(=O)Cc2ccccn2)[C@H](CO)N3C)cc1	11
Cc1ccccc1-c1ccc(C2[C@@H]3CN(C(=O)C4CCOCC4)C[C@H]2N3)cc1 (stereo partly drawn)	1
C[C@@H]1CN([C@H](C)CO)C(=O)c2c(c3ccccc3n2C)-c2ccccc2CO[C@H]1CN(C)Cc1cccc(F)c1	-35*
COc1ccc(S(=O)(=O)N[C@H]2CC[C@@H](CCNC(=O)Cc3ccccn3)O[C@H]2CO)cc1	0
CO[C@@H]1CN(C)C(=O)c2ccc(NC(C)=O)cc2OC[C@@H](C)N(Cc2cccc(F)c2)C[C@@H]1C	-10
COCC(=O)N1[C@@H]2c3ccc(C4=CCCCC4)c(=O)n3C[C@@H]2[C@@H](CO)[C@@H]1C(=O)N1CCOCC1	-4
CO[C@@H]1CN(C)C(=O)c2cc(NC(=O)c3ccno3)ccc2OC[C@H](C)NC[C@H]1C	5
OC[C@@H]1Nc2ccc(-c3cccc(F)c3)cc2[C@@H]2[C@H]1CCN2Cc1ccncc1	1
C[C@@H]1CCCCO[C@@H](CN(C)C(=O)CCCN(C)C)[C@@H](C)CN([C@H](C)CO)C(=O)c2cc(N(C)C)ccc2O1	5
CCCC#Cc1ccc([C@H]2[C@@H](C#N)N(C(=O)C3CCC3)[C@H]2CO)cc1	3
COc1ccccc1CN(C)C[C@@H]1OCc2ccccc2-c2c(n(C)c3ccccc23)C(=O)N([C@@H](C)CO)C[C@@H]1C	-32*
COCC(=O)N(C)C[C@H]1Oc2cc(-c3ccc(OC)cc3)ccc2S(=O)(=O)N([C@H](C)CO)C[C@H]1C	-1
SMILES	DUX4 inh
Cc1ccccc1S(=O)(=O)N1CC[C@H]2[C@@H](CO)N(C)c3ccc(Br)cc3[C@H]21	-3
OC[C@H]1[C@H](c2ccc(C#Cc3ccccc3F)cc2)[C@@H]2CN(Cc3cncnc3)CCCCN12	1
COc1ccc(S(=O)(=O)Nc2ccc3c(c2)C(=O)N([C@@H](C)CO)C[C@@H](C)[C@@H](CN(C)S(=O)(=O)c2ccc(Cl)cc2)OCCCC[C@@H](C)O3)cc1	2
CN(C)C(=O)c1cccc(-c2ccc([C@@H]3[C@H](CO)N4CCCCN(S(C)(=O)=O)C[C@@H]34)cc2)c1	11
C[C@@H]1CN([C@H](C)CO)C(=O)c2c(c3ccccc3n2C)-c2ccccc2CO[C@@H]1CN(C)Cc1ccc(Cl)c(Cl)c1	-19*
C[C@H](CO)N1C[C@H](C)[C@@H](CN(C)C(=O)Nc2ccccc2C(F)(F)F)OCc2ccccc2-c2c(n(C)c3ccccc23)C1=O	-6
Cc1cccc(S(=O)(=O)N2CCCCN3[C@H](C2)[C@H](c2ccc(C#C[C@@H](C)O)cc2)[C@@H]3CO)c1	4
Cn1cnc(S(=O)(=O)N2CCCCN3[C@H](CO)[C@H](c4ccc(-c5cccc(F)c5)cc4)[C@H]3C2)c1	1
O=C(c1ccccc1F)N1CC[C@@H]2[C@@H](CO)Nc3ccc(-c4ccc(F)cc4)cc3[C@@H]21	3
O=C(C[C@@H]1CC[C@H]2[C@@H](COC[C@H](O)CN2CC2CCOCC2)O1)NCc1ccc(Cl)cc1	3
CN(C)C(=O)c1ccc(-c2ccccc2[C@H]2[C@@H](CO)N(C(=O)C3CCC3)[C@H]2C#N)cc1	11
COc1ccc(CN2CC3(CN(C(=O)c4ccccc4)C3)c3c([nH]c4cc(OC)ccc34)[C@@H]2CO)cc1	-51*
COc1ccc(S(=O)(=O)N(C)C[C@@H]2Oc3ccc(NC(=O)Cc4cn(C)c5ccccc45)cc3C(=O)N([C@@H](C)CO)C[C@@H]2C)cc1	-7
CS(=O)(=O)N1[C@H](CO)[C@@H](c2ccccc2-c2ccc(F)cc2)[C@@H]1C#N	-3
CC(C)(O)C#Cc1ccc([C@@H]2[C@@H](CO)N3CCCCN(C(=O)c4ccc(F)cc4)C[C@H]23)cc1	1
CC(C)CC#Cc1ccc([C@@H]2[C@@H](CO)N3C(=O)CN(C(=O)Cc4ccccc4)C[C@H]23)cc1	-1
COc1cccc(NC(=O)N2CC(=O)N3[C@H](CO)[C@@H](c4ccc(C#CC5CCCCC5)cc4)[C@H]3C2)c1	-7
COCC#Cc1ccc([C@H]2[C@@H](CO)N3CCCCN(C(=O)Nc4cc(F)ccc4F)C[C@H]23)cc1	-23*
CC(C)CC#Cc1ccc([C@@H]2[C@@H](CO)N3C(=O)CN(C(=O)c4cccc(F)c4)C[C@H]23)cc1	0
O=C(C[C@@H]1C[C@@H]2c3cc(NC(=O)Cc4ccncc4)ccc3O[C@@H]2[C@@H](CO)O1)NCCc1ccccc1	3
CCC(=O)Nc1ccc2c(c1)C(=O)N(C)C[C@H](OC)[C@@H](C)CN(CC1CCOCC1)[C@@H](C)CO2	0
COc1ccc(NC(=O)Nc2ccc3c(c2)C(=O)N([C@@H](C)CO)C[C@H](C)[C@@H](CN(C)S(=O)(=O)c2cn(C)cn2)O3)cc1	0
Cc1ccccc1-c1ccc(C2[C@@H]3CN(S(=O)(=O)c4ccccc4)C[C@H]2N3)cc1 (stereo partly drawn)	-50*!
C[C@H]1CN([C@@H](C)CO)C(=O)c2ccccc2-c2ccccc2CO[C@H]1CN(C)Cc1ccc(O)cc1	4
Cc1cccc(-c2ccc([C@H]3[C@@H](CO)N4CCCCN(S(=O)(=O)c5ccccc5F)C[C@@H]34)cc2)c1	-3
CS(=O)(=O)N1[C@H](C(=O)O)[C@@H](CO)[C@@H]2Cn3c(ccc(-c4ccc(F)cc4)c3=O)[C@@H]21	7
Cc1ccccc1S(=O)(=O)Nc1ccc2c(c1)C(=O)N(C)[C@H]1CC[C@@H](CC(=O)O)O[C@@H]1CO2	0
COc1cccc(CN2CCCCN3[C@@H](CO)[C@@H](c4ccc(C#Cc5cccnc5)cc4)[C@@H]3C2)c1	-36*
